Reference: the supplement of paper PMC8728848
About 410 targets per protein were measured; listed, in parts, are those with the strongest signals and a random draw of the rest.

Legend:
Assay in all cases: glycan array binding signal (z-score within array); higher = stronger binding
Conditions in all cases: glycan notation: IUPAC condensed, linker removed
[1] = target: Fuc(a1-2)Gal(b1-3)GalNAc(b1-3)Gal
How it was run: (§1)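 Glycan array data came from 3228 arrays in the Consortium for Functional Glycomics database, and only arrays with an available protein sequence were kept. Glycan names were put into IUPAC-condensed notation, and columns mapping to the same glycan were averaged. The binding signal is a within-array Z-score, averaged across arrays of one protein sequence run at different concentrations or buffers and across linkers. A negative Z-score can be read as non-binding.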

[2] = target: Fuc(a1-2)Gal(b1-3)GlcNAc(b1-3)[Fuc(a1-2)Gal(b1-3)GlcNAc(b1-6)]GalNAc
How it was run: as §1

[3] = target: Fuc(a1-2)Gal(b1-4)GlcNAc(b1-3)Gal(b1-4)GlcNAc(b1-3)Gal(b1-4)GlcNAc
How it was run: as §1

[4] = target: Fuc(a1-2)Gal(b1-4)GlcNAc(b1-3)GalNAc
How it was run: as §1

[5] = target: Fuc(a1-2)[Gal(a1-3)]Gal(b1-3)GlcNAc(b1-2)Man(a1-3)[Fuc(a1-2)[Gal(a1-3)]Gal(b1-3)GlcNAc(b1-2)Man(a1-6)]Man(b1-4)GlcNAc(b1-4)GlcNAc
How it was run: as §1

[6] = target: Fuc(a1-2)[Gal(a1-3)]Gal(b1-4)GlcNAc(b1-2)Man(a1-3)[Fuc(a1-2)[Gal(a1-3)]Gal(b1-4)GlcNAc(b1-2)Man(a1-6)]Man(b1-4)GlcNAc(b1-4)GlcNAc
How it was run: as §1

[7] = target: Fuc(a1-2)[Gal(a1-3)]Gal(b1-4)[Fuc(a1-3)]GlcNAc
How it was run: as §1

[8] = target: Fuc(a1-2)[GalNAc(a1-3)]Gal(b1-3)GlcNAc(b1-6)GalNAc
How it was run: as §1

[9] = target: Fuc(a1-3)[Gal(b1-4)]GlcNAc(b1-6)GalNAc
How it was run: as §1

[10] = target: Fuc(a1-3)[Gal3S(b1-4)]GlcNAc
How it was run: as §1

[11] = target: Fuc(a1-4)GlcNAc
How it was run: as §1

[12] = target: Gal(a1-3)Gal(b1-4)Glc
How it was run: as §1

[13] = target: Gal(a1-3)Gal(b1-4)GlcNAc(b1-6)GalNAc
How it was run: as §1

[14] = target: Gal(b1-3)Gal(b1-4)GlcNAc
How it was run: as §1

[15] = target: Gal(b1-3)GalNAc
How it was run: as §1

[16] = target: Gal(b1-3)GalNAc(b1-3)Gal
How it was run: as §1

[17] = target: Gal(b1-3)GlcNAc(b1-2)[Gal(b1-3)GlcNAc(b1-6)]Man(a1-6)[Gal(b1-3)GlcNAc(b1-2)Man(a1-3)]Man(b1-4)GlcNAc(b1-4)GlcNAc
How it was run: as §1

[18] = target: Gal(b1-3)GlcNAc(b1-3)Gal(b1-4)Glc
How it was run: as §1

[19] = target: Gal(b1-3)GlcNAc(b1-3)Gal(b1-4)GlcNAc(b1-2)[Gal(b1-3)GlcNAc(b1-3)Gal(b1-4)GlcNAc(b1-6)]Man(a1-6)[Gal(b1-3)GlcNAc(b1-3)Gal(b1-4)GlcNAc(b1-2)Man(a1-3)]Man(b1-4)GlcNAc(b1-4)[Fuc(a1-6)]GlcNAc
How it was run: as §1

[20] = target: Gal(b1-3)GlcNAc(b1-3)Gal(b1-4)GlcNAc(b1-3)Gal(b1-4)GlcNAc(b1-2)[Gal(b1-3)GlcNAc(b1-3)Gal(b1-4)GlcNAc(b1-3)Gal(b1-4)GlcNAc(b1-6)]Man(a1-6)[Gal(b1-3)GlcNAc(b1-3)Gal(b1-4)GlcNAc(b1-3)Gal(b1-4)GlcNAc(b1-2)Man(a1-3)]Man(b1-4)GlcNAc(b1-4)[Fuc(a1-6)]GlcNAc
How it was run: as §1

[21] = target: Gal(b1-3)GlcNAc(b1-3)Gal(b1-4)GlcNAc(b1-6)[Gal(b1-3)GlcNAc(b1-3)]Gal(b1-4)Glc
How it was run: as §1

[22] = target: Gal(b1-3)GlcNAc(b1-3)GalNAc
How it was run: as §1

[23] = target: Gal(b1-4)GlcNAc(a1-6)Gal(b1-4)GlcNAc
How it was run: as §1

[24] = target: Gal(b1-4)GlcNAc(b1-2)[Gal(b1-4)GlcNAc(b1-4)]Man(a1-3)[Gal(b1-4)GlcNAc(b1-2)[Gal(b1-4)GlcNAc(b1-6)]Man(a1-6)][GlcNAc(b1-4)]Man(b1-4)GlcNAc(b1-4)GlcNAc
How it was run: as §1

[25] = target: Gal(b1-4)GlcNAc(b1-2)[Gal(b1-4)GlcNAc(b1-4)]Man(a1-3)[GlcNAc(b1-4)][Gal(b1-4)GlcNAc(b1-2)Man(a1-6)]Man(b1-4)GlcNAc(b1-4)GlcNAc
How it was run: as §1

[26] = target: Gal(b1-4)GlcNAc(b1-3)Gal(b1-4)GlcNAc(b1-2)[Gal(b1-4)GlcNAc(b1-3)Gal(b1-4)GlcNAc(b1-6)]Man(a1-6)[Gal(b1-4)GlcNAc(b1-3)Gal(b1-4)GlcNAc(b1-2)Man(a1-3)]Man(b1-4)GlcNAc(b1-4)GlcNAc
How it was run: as §1

[27] = target: Gal(b1-4)GlcNAc(b1-3)Gal(b1-4)GlcNAc(b1-2)[Gal(b1-4)GlcNAc(b1-3)Gal(b1-4)GlcNAc(b1-6)]Man(a1-6)[Gal(b1-4)GlcNAc(b1-3)Gal(b1-4)GlcNAc(b1-2)Man(a1-3)]Man(b1-4)GlcNAc(b1-4)[Fuc(a1-6)]GlcNAc
How it was run: as §1

[28] = target: Gal(b1-4)GlcNAc(b1-3)Gal(b1-4)GlcNAc(b1-3)Gal(b1-4)GlcNAc(b1-2)[Gal(b1-4)GlcNAc(b1-3)Gal(b1-4)GlcNAc(b1-3)Gal(b1-4)GlcNAc(b1-6)]Man(a1-6)[Gal(b1-4)GlcNAc(b1-3)Gal(b1-4)GlcNAc(b1-3)Gal(b1-4)GlcNAc(b1-2)Man(a1-3)]Man(b1-4)GlcNAc(b1-4)[Fuc(a1-6)]GlcNAc
How it was run: as §1

[29] = target: Gal(b1-4)GlcNAc(b1-3)Gal(b1-4)GlcNAc(b1-3)Gal(b1-4)GlcNAc(b1-3)Gal(b1-4)GlcNAc(b1-2)Man(a1-3)[Gal(b1-4)GlcNAc(b1-3)Gal(b1-4)GlcNAc(b1-3)Gal(b1-4)GlcNAc(b1-3)Gal(b1-4)GlcNAc(b1-2)Man(a1-6)]Man(b1-4)GlcNAc(b1-4)GlcNAc
How it was run: as §1

B1: rMpL (Macrolepiota procera) (protein)
chain: MSTQVSSGRTYKITNVIAGTVIDLSGEDNKSIIGYPYHSGKNQQWTFNWTGKAWTLRSASSGSYLGIEGTPAGGTRLVAVNDPFEWHIWRDEANENAFRIFVPFTNYNLDLSGYGDTTPGTPVQLWWTWEGLHQTWTIDRP
glycan array binding signal (z-score) [1]: -0.272 | glycan array binding signal (z-score) [2]: -0.078 | glycan array binding signal (z-score) [3]: -0.248 | glycan array binding signal (z-score) [4]: -0.301 | glycan array binding signal (z-score) [5]: -0.259 | glycan array binding signal (z-score) [6]: -0.257 | glycan array binding signal (z-score) [7]: -0.216 | glycan array binding signal (z-score) [8]: -0.353 | glycan array binding signal (z-score) [9]: -0.065 | glycan array binding signal (z-score) [10]: -0.253 | glycan array binding signal (z-score) [11]: -0.316 | glycan array binding signal (z-score) [12]: -0.194 | glycan array binding signal (z-score) [13]: -0.27 | glycan array binding signal (z-score) [14]: -0.257 | glycan array binding signal (z-score) [15]: -0.273 | glycan array binding signal (z-score) [16]: -0.243 | glycan array binding signal (z-score) [17]: 3.42 | glycan array binding signal (z-score) [18]: 0.808 | glycan array binding signal (z-score) [19]: 2.4 | glycan array binding signal (z-score) [20]: 3.58 | glycan array binding signal (z-score) [21]: 4.17 | glycan array binding signal (z-score) [22]: 0.153 | glycan array binding signal (z-score) [23]: 9.59 | glycan array binding signal (z-score) [24]: 4.13 | glycan array binding signal (z-score) [25]: 1.46 | glycan array binding signal (z-score) [26]: 1.23 | glycan array binding signal (z-score) [27]: 3.75 | glycan array binding signal (z-score) [28]: 4.71 | glycan array binding signal (z-score) [29]: 3.24
